# HEK cytotox: cytotoxic compounds in HEK 293 cells | HEK 293 viability, ATP luminescence (CellTiter-Glo), 48-72 h | Potency, µM (highest dose often 115 µM), without a hit: at the top dose activity change, negative = cytotoxicity, most hits filed as inhibitors | actives 6.6% (n = 94,000) | AID 1345083; note: nearly all actives have a fitted effect of over 60% in size
#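 Cells seeded first (HEK 293, 250 cells/well), then compound added by pintool. Incubation ran 48 or 72 hr at 37 degree Celsius. CellTiter-Glo was added and luminescence imaged after 10 min at room temperature.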
# NIH3T3 tox: kills NIH 3T3 cells. Potency, µM (titrated, usually from 96.7 µM), for the others: at the top dose activity change, negative = cytotoxicity, hits mostly inhibitors. AID 1345082. actives 4.3% (n = 94,000). NIH 3T3 viability, CellTiter-Glo ATP luminescence, 48-72 h; note: nearly all actives have a fitted effect of over 55% in size
#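 Cytotoxicity was measured by CellTiter-Glo ATP luminescence after 48 or 72 h compound exposure at 37 °C. Mouse NIH 3T3 fibroblasts were seeded at 400 cells/well and dosed by 23 nL pin transfer.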
# FLuc inh: blocks purified firefly luciferase enzyme activity. actives 2.5% (n = 76,000). P08659. Potency, µM (doses to about 115 µM), most hits filed as inhibitors. purified P. pyralis luciferase, luminescence, biochemical; note: nearly all actives have a fitted effect of over 65% in size
#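 Biochemical qHTS: compound (6-point titration) added to 10uM D-luciferin plus 10uM ATP in Tris acetate pH 7.5 buffer with Mg, Tween-20 and BSA, then purified enzyme at 10nM; light output imaged.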
# hNpr1 antagonist: human Npr1 receptor antagonism | P16066 | HEK293 hNpr1 GloSensor cGMP, ANP-stimulated luminescence | Potency, µM (titrated, usually from 46.3 µM), without a hit: top-dose activity change, negative = inhibition, most hits filed as inhibitors | actives 1.6% (n = 76,000); calls by dose curve; note: nearly all actives have a fitted effect of over 60% in size
# Target sequence (P16066 whole entry, looked up): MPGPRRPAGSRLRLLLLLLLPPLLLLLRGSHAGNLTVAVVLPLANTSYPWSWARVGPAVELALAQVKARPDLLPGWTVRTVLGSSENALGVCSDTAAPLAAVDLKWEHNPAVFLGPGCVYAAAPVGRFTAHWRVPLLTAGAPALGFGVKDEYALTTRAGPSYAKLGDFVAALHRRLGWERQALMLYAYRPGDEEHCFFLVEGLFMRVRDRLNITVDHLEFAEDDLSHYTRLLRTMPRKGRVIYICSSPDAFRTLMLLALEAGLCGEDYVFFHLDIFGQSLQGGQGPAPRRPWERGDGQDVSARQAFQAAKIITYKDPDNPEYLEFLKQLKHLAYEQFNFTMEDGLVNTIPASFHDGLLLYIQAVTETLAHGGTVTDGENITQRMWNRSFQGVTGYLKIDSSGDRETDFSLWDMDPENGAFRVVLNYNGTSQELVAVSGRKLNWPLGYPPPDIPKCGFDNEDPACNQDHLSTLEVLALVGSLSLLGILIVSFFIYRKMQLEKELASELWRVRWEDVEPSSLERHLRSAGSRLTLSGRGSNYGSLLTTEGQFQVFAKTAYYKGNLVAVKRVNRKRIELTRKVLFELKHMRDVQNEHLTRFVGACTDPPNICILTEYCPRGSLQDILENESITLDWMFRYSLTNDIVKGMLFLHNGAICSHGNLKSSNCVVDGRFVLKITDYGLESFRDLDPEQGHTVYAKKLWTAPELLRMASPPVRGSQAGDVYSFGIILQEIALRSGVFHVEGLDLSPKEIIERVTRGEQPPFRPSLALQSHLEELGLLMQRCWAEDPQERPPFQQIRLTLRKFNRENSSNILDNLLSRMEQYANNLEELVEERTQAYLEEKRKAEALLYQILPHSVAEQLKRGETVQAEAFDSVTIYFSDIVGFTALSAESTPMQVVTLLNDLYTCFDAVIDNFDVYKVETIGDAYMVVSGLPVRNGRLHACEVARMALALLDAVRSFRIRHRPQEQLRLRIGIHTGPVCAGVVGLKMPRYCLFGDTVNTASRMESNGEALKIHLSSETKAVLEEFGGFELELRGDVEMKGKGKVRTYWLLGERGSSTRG
#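 HEK293 cells stably expressing human Npr1 and cGMP GloSensor pGS-40F, loaded 2 h with 2% GloSensor reagent, given compound 30 min at room temperature. Luminescence read before and 20 min after 0.1 nM hNppA.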
# GPT2 inh: blocks human glutamate pyruvate transaminase 2 | Q8TD30 | Recombinant GPT2, coupled pyruvate oxidase/HRP Amplex Red fluorescence | Potency, µM (titrated, usually from 57.7 µM), for the others: at the highest dose activity change, negative = inhibition, hits mostly inhibitors | actives 0.25% (n = 100,000) | AID 1671188; note: nearly all actives have a fitted effect of over 60% in size
#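 Fluorescence of coupled pyruvate oxidase/HRP/Amplex Red system (50uM Amplex, 30 min, dark) reports pyruvate formed by GPT2. Enzyme reaction: 10ng/uL GPT2, 2mM L-alanine, 250uM a-KG, 30 min room temperature, pH 7.5; 50uM AOA control.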
# The depositor's hits bear a star; i = inactive; ? = inconclusive; . = not tested or not shown; ! = a repeat was not active; [ ] = another dose, or the depositor's remark. A selection: hits, their analogues and other compounds. The true share with any hit is near 10%. Unless noted, calls come from the whole dose curve; as a rule, active = well fitted curve in the direction sought with a large enough effect; inconclusive = small, poorly fitted or top-dose-only effect, or another doubt; inactive = no such curve, though single readings can be large; an effect the other way counts as inactive or inconclusive. % is set by controls: 0 for no effect and ±100 for the full control effect; potency is the fitted concentration of half-maximal effect.
SMILES,HEK cytotox,NIH3T3 tox,FLuc inh,hNpr1 antagonist,GPT2 inh
COc1cccc(-c2cc(C(=O)NCc3cccs3)c3cnn(C)c3n2)c1,?,25.1µM*!,.,.,.
CCN1Cc2nc(OC)c(CNC(=O)C(C)n3cc(C)cn3)cc2C1=O (centres undefined),-7.5%,-13.6%,i,8.0%,1.4%[11.5 µM]
COc1ccc(-c2ccc3c(n2)CN(Cc2ccc(F)cc2)C(=O)CO3)cc1,?,?,i,?,-1.4%[88.5 µM]
O=C(c1cccs1)N1CCC(n2cc(-c3nc(-c4ccccc4)no3)nn2)CC1,35.5µM*,?,i,?,-6.8%
O=C(NCC1CN(C(=O)Nc2ccccc2)CC12CCOCC2)N1CCCC1 (centres undefined),-5.5%,-17.3%,.,.,1.0%
Cn1nc(C2CC2)cc1NC(=O)c1cccc(Br)c1,?,-29.2%[138 µM],.,.,0.8%[88.5 µM]
COc1ccc(-c2ccc3c(n2)CN(Cc2ccccc2)C(=O)CO3)cc1F,79.4µM*,79.4µM*,i,-17.4%[70.6 µM],-16.1%[88.5 µM]
O=C(NCCCc1ccccc1)C1CCCCN1Cc1ccc(-c2cccs2)cc1 (centres undefined),?,?,.,.,i
Cn1c(CNC(=O)C2Cn3cccc3C(=O)N2Cc2ccccc2)nc2ccccc21 (centres undefined),?,31.6µM*,i,-11.0%,?
OCC1CN(C2CCC2)CC12CCN(Cc1ccsc1)CC2 (centres undefined),89.1µM*,?,i,1.8%,?
COc1ccc(-c2cc(C(=O)NCc3c(C)cc(C)[nH]c3=O)c3c(c2)N(C(C)C)CCO3)cc1OC,?,25.1µM*,i,5.1%,i
CN1C(=O)C2(CCN(C(=O)CCC3CCCCC3)CC2)c2ccccc21,44.7µM*,?,i,-4.3%,?
Oc1cccc(-c2cc(-c3cccnc3)c3cncn3c2)c1,56.2µM*,25.1µM*,?,-27.1%[70.6 µM],2.8%[88.5 µM]
O=C(NC1CC1)c1ccc(CC2CCN(C(=O)c3ccc4ccccc4n3)CC2)cc1,?,?,i,?,-0.8%
COc1ccccc1OCCNC(=O)c1ccc(Cn2ccn3nc4c(c3c2=O)CCCC4)cc1,?,?,i,-13.5%,i
COc1cccc(CCC(=O)N2CCCN(c3cc(-c4ccc(Cl)cc4)[nH]n3)CC2)c1,?,35.5µM*,i,?,2.3%
Cc1nc(-c2cnccn2)n(CC(=O)Nc2cccc(Cl)c2)c(=O)c1C,?,-26.2%,i,-18.4%,i
CC(=O)Nc1ccc(CN2CCCC23Cc2ccccc2CN(C(=O)C(C)C)C3)cc1 (centres undefined),-4.4%,i,.,.,i
COc1ccccc1CNC(=O)C[C@@H]1CCNC[C@@H]1Cc1cc(-c2ccccc2)on1,63.1µM*,79.4µM*,i,-21.8%[70.6 µM],-19.3%[88.5 µM]
CN(C)C(=O)c1ccnc(-c2nnc3ccc(N4CCCCC4)nn23)c1,4.7%[172 µM],31.6µM*,i,-2.1%[70.6 µM],1.8%[88.5 µM]
COc1ccc(-c2cc(-c3ccc4c(c3)C(=O)NC4)cn3cncc23)cc1,?,?,i,-2.3%[70.6 µM],-11.2%[88.5 µM]
COc1cccc(C(=O)N2CCCN(c3cc(-c4ccc(Cl)cc4)[nH]n3)CC2)c1,?,?,i,?,i
CN1CCN(C(=O)c2csc(N3CCN(c4ccc(Cl)cc4)CC3)n2)CC1,?,?,?,-11.3%,i
COc1ccccc1-c1ccc(C(=O)N2CCC(NC(=O)C3CC3)CC2)cc1,?,?,.,.,i
COCCc1noc([C@@H]2CN(Cc3ccc(C(C)C)cc3)C[C@H]2CO)n1,39.8µM*,?,i,-28.4%,i
SMILES,HEK cytotox,NIH3T3 tox,FLuc inh,hNpr1 antagonist,GPT2 inh
O=C(C1CCCC1)N1CCCC1c1nc(C2CCOCC2)no1 (centres undefined),-10.0%,-15.1%,i,23.2%,-7.6%
CC(=O)N1CC2(Cc3ccccc31)CN(C(=O)c1ccccc1Cl)C2,-24.5%,-9.7%,i,6.2%,-0.5%
Cc1ccc([S+](=O)([O-])NC2CCN(Cc3ccc(-c4ccsc4)cc3)C2)cc1 (centres undefined),44.7µM*,?,.,.,-0.8%
COc1cc(NC(=O)c2ccc3c(c2)N(C)C2CCCCCN2C3=O)cc(OC)c1OC (centres undefined),39.8µM*,35.5µM*,i,-19.9%,i
Cc1ccc(C(=O)Nc2ccc3c(N4CCOCC4)ncnc3c2)cc1,?,?,15.8µM*,-16.8%,-2.5%
COc1cc(NC2=N[C@H]3[C@@H](O)[C@H](O)C[C@H](C(=O)N(C)Cc4ccccc4)[C@H]3S2)cc(OC)c1,0.1%,-1.3%,i,-18.2%,-10.6%
O=C(NCc1ccc(F)cc1)c1ccc2oc(-c3cccnc3)nc2c1,?,-9.6%[138 µM],.,.,-1.2%[88.5 µM]
N#Cc1ccc(C(=O)N2CCCN(c3cc(-c4ccc(Cl)cc4)[nH]n3)CC2)cc1,28.2µM*,?,i,?,-25.7%
Cc1ccc(-c2cc3c(=O)n(CCNC(=O)c4cc(C5CC5)[nH]n4)ccn3n2)c(C)c1,?,-25.6%,1.26µM*,?,i
O[C@@H]1C[C@@H](c2nc(-c3ccccn3)no2)N(Cc2cccs2)C1,?,-12.5%[174 µM],35.5µM*,-16.1%[70.6 µM],-4.1%[88.5 µM]
O=C(NC[C@H]1O[C@H](Cc2cc(-c3ccc(F)cc3)on2)CC[C@@H]1O)c1ccc(F)cc1,?,?,39.8µM*,15.8µM*,?

# Screening data (PubChem)
